This note sets out measurements from PubChem BioAssay AID720690 (Broad Institute, 2013).

The structures appear in SMILES notation. Potency and affinity values are given separately. Values without a mark were called inactive.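 The calls were made as follows: active = every repeat run showing a signal drop whose fitted half-maximal concentration is at most twice the top tested concentration; inconclusive = repeat runs disagree, or flat partial drop, or poor fit; inactive = the rest.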

This experiment in a line: general mammalian cell viability loss – activator set, cherry-pick, cytotoxicity control for miR-122 modulator project, dose response (AID 720690).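 Also: 0% = neutral control wells and -100% = MG132 cytotoxic control wells.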 The note with it: HEK293T viability, CellTiter-Glo luminescence, 48 h; series mostly up to 26 µM; activity change, negative = cytotoxicity: at the top concentration.
Regarding `Cc1ccc(-n2c(Cc3ccccc3)n[nH]c2=S)cc1`, the “activity change, negative = cytotoxicity” value is 13.4%.

With `COc1ccc(CNC(=O)NCCc2c[nH]c3ccccc23)cc1`, the “activity change, negative = cytotoxicity” value was 26.2%.

As to `Cc1ccc(-c2ccc3c(c2)O[C@H](CN(C)Cc2cncnc2)[C@H](C)CN([C@@H](C)CO)S3(=O)=O)cc1`, the “activity change, negative = cytotoxicity” value was -21.3%.

As for `COc1cccc(-c2nn(-c3ccccc3)cc2CO)c1`, the “activity change, negative = cytotoxicity” value was -5.48%.

As for `CN1C(=O)c2cc(NC(=O)c3cccs3)ccc2OC[C@@H]2O[C@@H](CC(=O)O)CC[C@H]21`, the “activity change, negative = cytotoxicity” value was -1.12% [at 23.5 µM].

In the case of `O=c1c2c3c(sc2nc2n1CCC2)CCCC3`, the “activity change, negative = cytotoxicity” value was 3.96%.

As to `COCC(=O)N(C[C@H]1[C@H](c2ccccc2)[C@@H](CO)N1C(=O)NC(C)C)C(C)C`, the “activity change, negative = cytotoxicity” value was 5.41%.

Take `CNC(=O)C[C@@H]1CC[C@@H]2[C@H](COc3ccc(NC(=O)c4cccc(OC)c4)cc3C(=O)N2C)O1`: the “activity change, negative = cytotoxicity” value was 4.45%.

On to `O=C(C1CCOCC1)N1[C@H](CO)[C@H]2c3ccccc3NC[C@H]21`, for which the “activity change, negative = cytotoxicity” value was -7.8% [at 23.5 µM].

For the molecule `O=C(C1CC1)N1C[C@H]2[C@@H](c3ccccc31)[C@H](CO)N2C(=O)c1ccccc1F`, the “activity change, negative = cytotoxicity” value is 0.81% [at 23.5 µM].

Turning to `CN1C(=O)c2cc(NC(=O)c3ccccc3F)ccc2OC[C@H]2O[C@H](CC(=O)NCc3ccc4c(c3)OCO4)CC[C@@H]21`, the “activity change, negative = cytotoxicity” value is -17%.

With `CCCNC(=O)C[C@@H]1CC[C@@H]2[C@@H](COc3ccc(NS(=O)(=O)c4ccccc4C)cc3C(=O)N2C)O1`, the “activity change, negative = cytotoxicity” value was -3.61%.

Turning to `COC(=O)C[C@H]1CC[C@@H]2[C@H](COc3ccc(NC(=O)c4cc(F)cc(F)c4)cc3C(=O)N2C)O1`, the “activity change, negative = cytotoxicity” value is 4.97%.

In the case of `COCCN(C[C@H]1[C@@H](c2ccccc2)[C@H](CO)N1C(=O)C1CCC1)C(C)=O`, the “activity change, negative = cytotoxicity” value was 7.16%.
